PubChem BioAssay (NCI)
About 83,000 compounds went through this panel and 20% of them were active in at least one assay; those are over-represented in the sample as a whole.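 48-hour exposure, single concentration, 96-well plates; percent growth endpoint where 0 means no net growth. Active: below 10.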 Values without a mark were called inactive. Calls of active or inactive are those of the source.

Experiments:
Assay in all cases: NCI-60 one-dose screen, 48 h (100 = growth as untreated, 0 = no growth, -100 = all killed)
Settings in all cases: 10 µM unless noted
NCI-H23 lung = tested on: NCI-H23 lung
NCI-H226 lung = tested on: NCI-H226 lung
NCI-H322M lung = tested on: NCI-H322M lung
HOP-62 NSCLC = tested on: HOP-62 NSCLC
NCI-H460 lung = tested on: NCI-H460 lung
HOP-92 NSCLC = tested on: HOP-92 NSCLC
NCI-H522 lung = tested on: NCI-H522 lung
A549/ATCC NSCLC = tested on: A549/ATCC NSCLC
786-0 renal = tested on: 786-0 renal
COLO 205 colon = tested on: COLO 205 colon

SMILES	growth (NCI-H23 lung)	growth (NCI-H226 lung)	growth (NCI-H322M lung) [%]	growth (HOP-62 NSCLC)	growth (NCI-H460 lung)	growth (HOP-92 NSCLC)	growth (NCI-H522 lung)	growth (A549/ATCC NSCLC)	growth (786-0 renal)	growth (COLO 205 colon)
Cn1c(=O)c2[nH]c(C3CC=CCC3)nc2n(C)c1=O (stereo not given)	98.2%	103%	102	90.5%	109%	70.1%	98%	106%	105%	97.4%
COc1ccc(-c2c(N)n[nH]c2-c2cc3c(c(OC)c2OC)OCO3)cc1	96.8%	99.9%	100	101%	105%	87.2%	81.5%	97.1%	105%	101%
CNc1ccc(Br)c2c1C(=O)c1ccccc1C2=O	98.3%	104%	110	107%	105%	80.6%	98%	110%	96.7%	132%
Cc1nn(-c2ccc([N+](=O)[O-])cc2)c2ncnc(NCCc3ccccc3)c12	95.9%	97.8%	116	102%	91.6%	91.3%	107%	99.8%	105%	104%
Cc1ccc(S(=O)(=O)NC(=O)n2cc(-c3ccncc3)c(-c3ccc(Cl)c(O)c3)n2)cc1	108%	98.6%	111	116%	111%	99%	91.3%	99.6%	95.4%	113%
O=C1/C(=C/c2ccccc2)Oc2ccc(O)c(I)c21	96.5%	74.9%	94.5	100%	103%	86%	84%	103%	98.9%	120%
CCCCN(CCCC)c1ccc(C(=N)c2ccc(N(CCCC)CCCC)cc2)cc1	-77% (active)	-90.7% (active)	11.9	-96.8% (active)	-85.9% (active)	-83% (active)	-87% (active)	-86.6% (active)	-91.2% (active)	-96.2% (active)
COc1cc(/C=N\NC(=O)CN2CCN(c3cc4c(cc3F)c(=O)c(C(=O)N/N=C/c3cc(OC)c(OC)c(OC)c3)cn4C3CC3)CC2)cc(OC)c1OC	-36.4% (active)	-64.7% (active)	11.5	-11.8% (active)	-23.3% (active)	-39% (active)	8.22% (active)	73.4%	54.9%	7.48% (active)
COc1cc2c(cc1O)CCN1C[C@@H](CC(C)C)[C@@H](O)C[C@@H]21	99.9%	96.6%	105	93.5%	116%	63.8%	93.6%	107%	92%	127%
CCCCCCCC/C=C/CCCCCCCC1=NC(C)(C)CN1C(C)(C)CO	44.7%	86.2%	58.5	30.6%	-86.4% (active)	20.3%	13%	30.8%	60.3%	-86.3% (active)
NNc1cccc(/C=C/c2ccccc2)cc1=O	73.1%	83%	71.1	71.1%	27.5%	59.8%	57.7%	64.6%	69.1%	70.6%
O=c1cc/c(=N\Nc2ccccc2)c(=O)/c1=N/Nc1ccccc1	93.9%	108%	93.7	84.8%	95.7%	-1.02% (active)	110%	123%	112%	137%
COc1cc(C2C3=C(COC3=O)Nc3cc4c(cc32)CCC4)cc2c1OCO2 (stereo not given)	19.6%	31.9%	50.7	35.5%	7.05% (active)	41.1%	-3.96% (active)	18.7%	18.1%	-63.1% (active)
CC(C)(C)OC(=O)NCCc1ccc(N=C=S)cc1	81.4%	99.1%	86.9	70.1%	82.2%	39.4%	16.1%	77.4%	80%	72.4%
COc1ccc(NC(=O)c2c(Nc3ccc(OC)cc3OC)n[nH]c2N)c(OC)c1	91.7%	89.9%	87.7	94.3%	107%	74.1%	79.3%	96.8%	107%	100%
CC(C)CSc1nc(NN)c(C#N)c(-c2ccccc2)n1	99.7%	89.1%	89.5	94.1%	97.4%	108%	88.2%	105%	98.4%	111%
Cc1ccc(Nc2nnc(-c3ccc(Cl)cc3)o2)c(C)c1	84.4%	99.6%	102	81.8%	97.1%	107%	41%	79.2%	89.3%	81.4%
COC(=O)c1cc2cc(-c3ccc(OC)cc3)cnc2[nH]1	36.8%	45.1%	50.4	50.3%	6.52% (active)	0.19% (active)	-52.2% (active)	24.9%	37.1%	0.277% (active)
Cc1c(C(N)=O)sc2c1c(=O)n(Cc1ccccc1)c1nnc(Nc3ccccc3)n21	101%	106%	105	89.1%	119%	101%	87.1%	94.4%	105%	101%
C=C(C)[C@@H]1C[C@H](O)Cc2cc(F)ccc2N1	96.9%	95.6%	102	87.4%	101%	95.6%	93.7%	97.5%	105%	101%
Nc1nc(Nc2cc(Cl)cc(Cl)c2)nn1S(=O)(=O)c1ccc2ccccc2c1	66.5%	66.7%	76.4	66%	27.8%	-10.4% (active)	69%	42.7%	25.5%	66.5%
Cc1ccc(S(=O)(=O)C2=C3C(=C(c4ccccc4)c4ccccc43)CN(S(=O)(=O)c3ccc(C)cc3)C2)cc1	47.1%	79.1%	93.8	88.6%	63.8%	3.21% (active)	-45.9% (active)	70.9%	5.02% (active)	71.3%
COc1ccc(Nc2nc(N)nc3c2CCN(Cc2ccc(OC)cc2OC)C3=O)cc1	73.1%	88%	71.1	63.2%	67.8%	7.69% (active)	89.3%	85.6%	72.1%	110%
COc1ccc(S(=O)(=O)n2ccc(-c3ccc4c(c3)CCC(C)(C)O4)n2)cc1OC	56.1%	59%	89.5	112%	69.6%	58.3%	65.8%	67.1%	79.4%	87.1%
N#Cc1ccc(N2Cc3ccccc3OC3=C2C(=O)c2c(O)ccc(O)c2C3=O)cc1	14.2%	10.4%	66.8	16%	46.9%	-66.2% (active)	-75.6% (active)	72.9%	-42.9% (active)	-69.3% (active)
O=C(Nc1ccncc1)C(=O)c1cn(S(=O)(=O)c2ccc(Oc3ccccc3)cc2)c2ccccc12	77.5%	103%	94.4	88%	72.1%	71.6%	87.4%	71.8%	89.2%	107%
CC(C)(C)c1[nH]nc2c1C(c1cc3ccccc3[nH]c1=O)Nc1cc(C(=O)Nc3ccc(Cl)cc3)ccc1N2 (stereo not given)	78.9%	105%	78.6	83.6%	74.1%	86.1%	74.5%	89.6%	66.1%	83.6%
